Experimental findings from PubChem BioAssay AID1626 (SRMLSC, 2009) are described below.

Molecules are shown by their SMILES. The campaign covered roughly 220,000 compounds. About 2,000 (0.91%) were called active. About 2% were inconclusive and are not listed. Not all results are given here. Results with a measured potency or affinity are listed apart. A number with no mark means an inactive call. No stated cut-off is given here; in the data, inconclusive means inhibition above about 80% without an active follow-up result; inactive means below that; test concentration not stated here.

The assay can be described thus: M. tuberculosis H37Rv growth inhibitors, H37Rv strain (AID 1626).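 Further: bacteria incubated seven days before Alamar blue readout; 0% = bacteria only wells and 100% = bacteria with antibiotic wells.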 To be noted: hits give high values, concentration not given here.
Regarding `O=C(N/N=C/c1ccc2c(c1)OCO2)c1cc(-c2ccccc2Cl)nc2ccccc12`, the inhibition – broadly, the relative decrease from the control value, in per cent – is 4.7%.
Turning to `CSc1ccc(/C=C/C(=O)OCC(=O)NC(C)C)cc1`, the inhibition is 0.59%.
On to `O=C(Nc1ccccc1)NC1CCN(Cc2ccccc2)CC1`, for which the inhibition is -1.63%.
Consider `O=C(Cn1c(=O)n(CC2CCCO2)c(=O)c2ccccc21)c1ccccc1` (stereo not drawn), for which the inhibition was 1.39%.
To `O=C(CCCSc1nc2sc3c(c2c(=O)[nH]1)CCC3)NCCO` belongs -2.38%; to `O=C(NNC(=O)c1cccnc1)Nc1ccc(Cl)c(Cl)c1`, -1.69%.
As for `C=CCn1c(SCn2nnc3ccccc3c2=O)nc2scc(-c3cccs3)c2c1=O`, the inhibition was -6.52%.
`COc1cc(CCC(O)CC(=O)CCc2ccccc2)ccc1O` (stereo not drawn): the inhibition is -13%.
Turning to `COc1ccc(-c2nnc(-c3ccc(OCC(C)C)cc3)o2)cc1`, the inhibition is -2.52%.
Take `O=C(Nc1nn[nH]n1)c1cccc([N+](=O)[O-])c1`: the inhibition was 2.86%.
The same measure for `CCOC(=O)CNC(=O)Nc1nnc(-c2ccc(OCC)cc2)o1`: -3.79%; for `O=C(Nc1nnc(-c2cccnc2)o1)c1cccc([N+](=O)[O-])c1`: 74.6%.
On to `CC(C)(C)c1cc(NC(=O)COc2ccc(Br)cc2)n(-c2ccccc2)n1`, for which the inhibition is -8.73%.
With `COCCCNC(=O)c1ccc(-n2nc(C(F)(F)F)cc2-c2cccs2)cc1`, the inhibition is 2.29%.
Regarding `CC1=CC(c2ccc(Cl)cc2)n2nc(NS(=O)(=O)c3ccc(C)cc3)nc2N1` (stereo not drawn), the inhibition was -12.5%.
To `CC1(C)CC(NC(=S)NC2CC2)CC(C)(C)N1` belongs -4.39%.
For the compound `Cc1ccc(Oc2ccc(NC(=O)CCC(=O)OCC(=O)c3cccs3)cc2)cc1C`, the inhibition was -2.17%.
For the compound `O=C(CCCC(=O)OCC(=O)c1cccs1)Nc1ccc(F)cc1`, the inhibition is -9.65%.
Consider `O=C(c1cccnc1)N1CCC(Oc2ccc(C(=O)N3CCCCO3)cc2)CC1`, for which the inhibition was 4.71%.
Turning to `COCCN(C(=S)Nc1ccc(C)cc1)C(C)c1cccnc1` (stereo not drawn), the inhibition was -5.81%.
As for `CCCCCCn1c(CN2CCN(C(=O)OCC)CC2)nc2c1c(=O)n(C)c(=O)n2C`, the inhibition is 6.21%.
For `CCCCOc1ccc(OC(=O)c2cccnc2)cc1`, the inhibition was 6.86%.
Take `CCCCCCOC(=O)c1ccc(OC(=O)c2cccnc2)cc1`: the inhibition is 74.1%.
Consider `COc1ccc(OC(=O)c2cccnc2)cc1`, for which the inhibition was 0.67%.
`O=C(Oc1ccc(Br)cc1)c1cncc(Br)c1`: the inhibition is -0.78%.
To `O=C(Oc1cccc(Br)c1)c1cccnc1` belongs 13.2%; to `CCCCCCCOC(=O)c1ccc(OC(=O)c2cccnc2)cc1`, 8.62%; to `O=C(Oc1ccc([N+](=O)[O-])cc1)c1cncc(Br)c1`, 10.3%.
`CCOc1ccc(OC(=O)c2cccnc2)cc1`: the inhibition is 1.09%.
In the case of `Cc1cccc(NC(=O)c2sc(Cl)nc2-c2ccccc2)c1`, the inhibition is 8.83%.
Regarding `COc1cccc(CC2(CO)CCCN(Cc3ccc4c(c3)OCCO4)C2)c1` (stereo not drawn), the inhibition is 4.07%.
Take `Cc1nc2cc(Cl)c([N+](=O)[O-])cc2s1`: the inhibition is 7.87%.
As to `CC(C)Oc1ccc(CCc2nnc(SC(C)C(=O)O)n2-c2ccccc2)cc1` (stereo not drawn), the inhibition was 2.62%.
Turning to `CCc1ccccc1N1C[C@@]23C=C[C@@H](O2)C(C(=O)OCC(C)C)[C@H]3C1=O` (stereo partly drawn), the inhibition is -0.48%.
To `CCCCn1nc2cc(C(=O)N(CC)c3ccc(OC)cc3)ccc2c1OCC` belongs 0.26%; to `CN(C)c1ccc(C(=S)N2CCN(c3ccc([N+](=O)[O-])cc3)CC2)cc1`, 9.45%.
In the case of `COc1cc(NS(=O)(=O)c2ccc(N)cc2)nc(OC)n1`, the inhibition was 14.8%.
Turning to `COc1cc(NS(=O)(=O)c2ccc(NC(C)=O)cc2)ncn1`, the inhibition was 6.36%.
Turning to `O=C(CCC(=O)OCCCC(F)(F)C(F)(F)F)NC1CCCCC1`, the inhibition is -2.21%.
Take `COc1ccccc1NC(=O)c1[nH]c(C)c(C(C)=O)c1C`: the inhibition is -2.28%.
To `Cc1nc(-c2ccccc2)sc1C1(C)CC(c2ccc([N+](=O)[O-])cc2)=NO1` (stereo not drawn) belongs -6.22%; to `Brc1ccccc1-c1nnc(SCc2nc3ccccc3s2)o1`, 36%; to `CCN(CC)S(=O)(=O)c1cccc(-c2nnc(SCc3nc4ccccc4s3)o2)c1`, 2.86%.
The same measure for `COc1ccc(/C=C/C(=O)c2ccc(NC(=O)c3cccs3)cc2)cc1OC`: 5.93%.
In the case of `C/C(=N\NC(=O)CC(C)C)c1ccc(Cl)c(Cl)c1`, the inhibition is -0.71%.
As for `COc1ccc(CNCC(O)(c2ccccc2)c2ccc(Cl)cc2)cc1` (stereo not drawn), the inhibition is -0.19%.
Regarding `OC(CNCc1ccc(Cl)cc1)(c1ccccc1)c1ccc(F)cc1` (stereo not drawn), the inhibition is -2.55%.
Consider `Cc1ccc(S(=O)(=O)Nc2c(C)nn(C)c2C)cc1`, for which the inhibition is -3.98%.
In the case of `Cc1cc(C)n(C(=O)CCC(=O)Nc2ccc(C)c(C)c2)n1`, the inhibition is -4.23%.
Consider `Cc1[nH]c2ccccc2c1NC(=O)CN1CCN(c2cccc(C(F)(F)F)c2)CC1`, for which the inhibition was 8.35%.
For the compound `COc1ccc(-c2ncnc(C(F)(F)F)c2-c2csc(C)n2)c(O)c1`, the inhibition was -3.59%.
For the compound `O=C(NCc1ccco1)c1ccc(COc2ccc(Cl)cc2)cc1`, the inhibition was 15.4%.
On to `Nc1ccc(OCc2ccccc2)cc1`, for which the inhibition was 78.2%.
For `O=c1c2ccccc2nc2n1CCCS2`, the inhibition was -15.7%.
As for `O=c1c(C(c2ccc(Cl)cc2)c2c(O)nc3n(c2=O)CCCS3)c(O)nc2n1CCCS2`, the inhibition was -3.6%.
Regarding `Cc1sc2nc3n(c(=O)c2c1C)CCCS3`, the inhibition was -3%.
The same measure for `N#Cc1c(-c2ccc(Cl)cc2)nc2n(c1=O)CCCS2`: -3.54%; for `COc1ccc(C(=O)NCCNc2ccccc2[N+](=O)[O-])cc1`: -4.94%.
The same measure for `O=C(COC(=O)Cn1cnc2ccccc21)NCCc1ccc(Cl)cc1`: -3.57%; for `Cc1cccc(CN2C(=O)[C@H]3Cc4c([nH]c5ccccc45)C(C)(C)N3C2=O)c1`: 17.7%; for `CC1(C)c2[nH]c3ccccc3c2C[C@@H]2C(=O)N(Cc3ccccc3)C(=O)N21`: 2.35%.
As for `C=CCn1c(=O)c2c(C)c(C)sc2n2c(Nc3ccccc3)nnc12`, the inhibition is -3.44%.
Regarding `O=C(CNc1cccc(Cl)c1)NNC(=S)NCc1ccccc1`, the inhibition is -0.97%.
`COC(=O)/C=c1/sc2n(c1=O)CCN=2`: the inhibition was -5.21%.
On to `CSc1ccc(CN2CCCC(CO)(Cc3ccccc3)C2)cc1` (stereo not drawn), for which the inhibition was -4.33%.
For the compound `Cc1c(C(=O)O)sc2ncn(C)c(=O)c12`, the inhibition is -6.12%.
The same measure for `Cc1ccc(OCCn2cnc3sc(C(N)=O)c(C)c3c2=O)cc1`: 11.2%; for `CCn1cnc2sc(C(=O)O)c(C)c2c1=O`: -6.48%.
As to `CCn1cnc2sc(C(=O)Nc3ccccc3OC)c(C)c2c1=O`, the inhibition was 2.12%.
For `Cc1ccc(CC(=O)NCc2ccc3c(c2)OCO3)cc1`, the inhibition is 23.6%.
The same measure for `O=C(O)C1(P(=O)(c2ccc(Cl)cc2)c2ccc(Cl)cc2)CC1`: 1.34%.
With `CCc1ccc(OCC2c3cc(OC)c(OC)cc3CCN2C(=S)NCCOC)cc1` (stereo not drawn), the inhibition is 0.42%.
For `CSc1nnc(CNC(=O)c2ccccc2)n1-c1cccc(C)c1`, the inhibition was -0.55%.
As for `O=C(O)c1ccccc1N1C(=O)C2C3CCC(C3)C2C1=O` (stereo not drawn), the inhibition is -3.82%.
Take `CSC1=NCCN1C(=O)c1c(F)cccc1Cl`: the inhibition is 1.18%.
For the compound `Cc1ccc(S(=O)(=O)N2CCOCC2)cc1C(=O)NCc1ccco1`, the inhibition was -8.9%.
On to `O=C(COc1ccc2ccccc2c1)NCCn1ccc2ccccc21`, for which the inhibition was 9.42%.
Consider `Cc1cc2ccccc2n1CCNC(=O)COc1ccccc1`, for which the inhibition is 13.1%.
Take `Cc1nn(CC(=O)Nc2ccc3c(c2)nc2n3CCN(C3CCCCC3)C2)c(=O)c2ccccc12`: the inhibition is -1.06%.
With `Cc1nn(Cc2ccc(Cl)c(Cl)c2)c(C)c1NC(=O)c1noc2c1CCCCC2`, the inhibition is -6.28%.
On to `COc1ccc(C(=O)CSc2nnc3ccc(-c4ccccn4)nn23)cc1`, for which the inhibition was 2.65%.
`COc1ccc(C(=O)CSc2nnc(-c3ccccn3)n2Cc2ccco2)cc1`: the inhibition is -7.14%.
For `Cn1c(SCC(=O)c2ccc(F)cc2)nc2cccnc21`, the inhibition was 3.26%.
`Cc1nc2ccccc2nc1SCC(=O)c1ccccc1`: the inhibition is 8.55%.
Regarding `CCCc1nc(SCC(=O)c2ccc(F)cc2)c2ccccc2n1`, the inhibition is 8.42%.
On to `Cc1nc(-c2ccccn2)nc(SCC(=O)N2CCOCC2)c1Cl`, for which the inhibition is 3.81%.
`Cc1ccc(NC(=O)COC(=O)c2ccc([N+](=O)[O-])o2)cc1S(=O)(=O)N1CCCCC1`: the inhibition is 8.45%.
`O=C1c2ccccc2C(=O)N1CN(C(=O)c1ccccc1)c1ccc(O)cc1`: the inhibition is -0.6%.
Take `Cc1cccnc1CCNC(=O)CCc1nnc(-c2ccccc2)o1`: the inhibition was 5.3%.
`CCCN1CCN(C(=O)c2ccc(Sc3ccc(C)cc3)c(NC(C)=O)c2)CC1`: the inhibition was 3.99%.
Consider `CC(C)(C)c1ccccc1OCCCCN1CCCC1`, for which the inhibition is 6.1%.
Regarding `CC(C)(C)c1ccccc1OCCN1CCCC1`, the inhibition is -0.65%.
For the compound `CNC(=O)NC(=O)COC(=O)c1ccc(-n2c(C)ccc2C)cc1`, the inhibition is 20.2%.
Take `CCOc1ccc(NC(=O)CSc2nnc(C3CC3)n2C)cc1`: the inhibition was 27.2%.
Take `Cc1ccc(S(=O)(=O)N(CCCO)Cc2cc3c(C)ccc(C)c3[nH]c2=O)cc1`: the inhibition is -4.12%.
To `c1ccc(CN2CCN(c3nc4ccccc4n4cnnc34)CC2)cc1` belongs 6.21%.
On to `c1ccc(CC2CCN(c3nc4ccccc4n4nnnc34)CC2)cc1`, for which the inhibition is 12.1%.
For the compound `O=C(Nc1cccc(C(F)(F)F)c1)C1CCCN1S(=O)(=O)c1cccc2cccnc12` (stereo not drawn), the inhibition is -8.3%.
